The supplement of paper PMC3334620
Over roughly 33,000 sequences, “E-score (-0.5 to 0.5)” has its median near -0.012; the highest 2% begin near 0.27. The entries come from a sample that favours the highest values as a whole.

These sequences were tested against T1, Vhr1 (UniProt P40522) (assay: PBM E-score (8-mer binding enrichment) (E-score (-0.5 to 0.5)); higher = stronger / more preferred TF binding). Conditions: protein concentration: 200 nM; construct: GST-full length.
T1 sequence: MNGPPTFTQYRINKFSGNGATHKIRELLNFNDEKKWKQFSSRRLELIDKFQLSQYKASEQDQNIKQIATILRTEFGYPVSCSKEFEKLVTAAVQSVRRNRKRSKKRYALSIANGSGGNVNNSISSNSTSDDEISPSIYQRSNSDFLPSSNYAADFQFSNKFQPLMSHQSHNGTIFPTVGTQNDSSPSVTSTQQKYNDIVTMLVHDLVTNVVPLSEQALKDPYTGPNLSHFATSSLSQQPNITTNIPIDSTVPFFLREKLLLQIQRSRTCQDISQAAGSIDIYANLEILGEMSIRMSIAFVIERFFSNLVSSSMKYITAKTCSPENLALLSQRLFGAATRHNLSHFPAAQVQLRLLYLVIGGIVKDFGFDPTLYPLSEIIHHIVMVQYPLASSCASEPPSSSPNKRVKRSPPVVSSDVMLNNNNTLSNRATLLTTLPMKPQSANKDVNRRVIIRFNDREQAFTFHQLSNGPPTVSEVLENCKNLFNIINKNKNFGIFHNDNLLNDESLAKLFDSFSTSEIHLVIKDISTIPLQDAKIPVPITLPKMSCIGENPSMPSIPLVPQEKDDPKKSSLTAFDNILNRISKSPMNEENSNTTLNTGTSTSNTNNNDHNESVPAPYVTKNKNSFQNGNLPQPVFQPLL
Summary of the method: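 Yeast transcription factors, full-length or as DNA-binding domains, were expressed with a GST tag using PURExpress in vitro transcription/translation. At about 100-200 nM they were applied to universal all-10-mer Agilent arrays, double-stranded by primer extension on fresh or once-stripped slides. Fluorescent anti-GST detected bound protein, and masliner normalised the scans. E-scores for ungapped eight-base words, pooled with reverse complements, came from the Universal PBM Analysis Suite.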

| Sequence | PBM E-score |
| --- | --- |
| GACGACTA | 0.162 |
| CAAGACTA | -0.0514 |
| ACCGCCCC | 0.325 |
| ACGTTGGA | 0.0766 |
| AGAACTGA | -0.183 |
| GGCAGACA | -0.0678 |
| GATTCAGA | 0.305 |
| CCCCGCCA | 0.398 |
| GAGATTCA | 0.0192 |
| ACTCACCC | 0.391 |
| CAGCGCAC | -0.152 |
| CACCCGTC | 0.0428 |
| ATGATTAG | 0.317 |
| CGGTCACA | 0.0193 |
| AGTCACCC | 0.446 |
| AAGTCAGC | 0.281 |
| AGTCGACA | 0.197 |
| CCGGTGGC | -0.0116 |
| ACCAACAT | 0.157 |
| TTGGTAAA | -0.12 |
| CGTCATGA | 0.267 |
| GCGGCCAC | 0.0847 |
| GACTACAC | 0.315 |
| CCCAATCG | -0.00353 |
| CGGAACCG | 0.0495 |

| Sequence | PBM E-score |
| --- | --- |
| CTGGTTCA | -0.0177 |
| ATAGTGTC | 0.13 |
| CCGTGTTC | 0.271 |
| ACCACCCG | -0.0147 |
| ACCCTATG | 0.136 |
| ACACACCA | 0.282 |
| CCGAACCA | 0.0572 |
| ACATCGCG | 0.183 |
| ATACATAA | 0.135 |
| AAGTGACA | 0.0587 |
| ATCCATAC | 0.0581 |
| ACCATTAT | 0.169 |
| ATTGATTG | 0.0691 |
| CGTCGACC | -0.00578 |
| AAGATTTG | -0.09 |
| AGAACGAC | 0.00162 |
| CCCGCCCG | 0.259 |
| CCAATCAC | 0.179 |
| GTCGCGAA | 0.0553 |
| CACGAATA | 0.066 |
| AACATCTA | -0.152 |
| GACTCCGA | 0.428 |
| ACCGCGGC | 0.0296 |
| TCGACCCA | 0.166 |
| AAAGGCGC | -0.0831 |

| Sequence | PBM E-score |
| --- | --- |
| GTATTGGA | -0.184 |
| TAACCTAA | -0.187 |
| AAAATCTT | -0.316 |
| GACTAAGA | 0.0912 |
| CCGAGTCG | 0.336 |
| CCGGCCGC | -0.048 |
| GGAGTGCA | 0.14 |
| AGTCAACA | 0.19 |
| AATCTAGC | -0.218 |
| ACACACTG | 0.163 |
| CCTCACCC | 0.0394 |
| CAAGGGCG | -0.203 |
| AGGATTCC | 0.0112 |
| CTGGAATC | 0.104 |
| TCCCTGCA | 0.0302 |
| AGCTGCGG | -0.115 |
| AGGGCCAA | -0.299 |
| ATCCATCC | 0.156 |
| AGCGACTA | 0.211 |
| ACGAACCC | -0.119 |
| AGCGGCTC | -0.0971 |
| TGACTCAA | 0.468 |
| AATCGTGT | 0.0868 |
| TAACACGA | 0.212 |
| CGAGTCTA | -0.0817 |

| Sequence | PBM E-score |
| --- | --- |
| CATAATCG | 0.0927 |
| TCATGCGA | 0.285 |
| ACTAAAAT | -0.0643 |
| ACCTGCCC | 0.0405 |
| GAGGTGTA | -0.038 |
| CAATCGTA | -0.029 |
| ATTCATCG | 0.121 |
| CTATCATA | 0.164 |
| GAGTAACA | 0.286 |
| CAGATCAG | -0.112 |
| AGAGCGAC | 0.0123 |
| ATTGAGAC | 0.18 |
| GGAGTCTA | 0.0135 |
| AAATGCGA | -0.00728 |
| CAATTCTG | -0.077 |
| GTTAGTGA | 0.0216 |
| AAAGTACA | 0.071 |
| TAAGCCTA | -0.259 |
| ACGCGAAA | -0.0435 |
| AGAGTCAC | 0.43 |
| ATAGGCCA | -0.159 |
| GAGACTGA | 0.0631 |
| GTGATTCA | 0.408 |
| ACAACGCT | 0.0591 |
| ACTATCAA | 0.112 |

| Sequence | PBM E-score |
| --- | --- |
| CAGCGAGC | 0.135 |
| AGGGGCGA | 0.113 |
| TCGAGCCA | -0.0584 |
| ACCCGCGG | 0.275 |
| GAGTACTC | 0.345 |
| ATAGGGGC | -0.0513 |
| ATGGTATC | 0.287 |
| CTGGCTCC | 0.0343 |
| CCTGAGGA | -0.0328 |
| CTGGGTGC | 0.123 |
| ACCTCCTG | -0.139 |
| AGCCGCGG | 0.178 |
| CAAGAGCG | 0.0553 |
| AGACTACA | 0.17 |
| CCGAGTAA | 0.0614 |
| AACCCATT | 0.0791 |
| TAGTCGCA | 0.309 |
| AGTAGTCC | 0.0701 |
| CACCTTAA | -0.0968 |
| CATGTCTC | 0.294 |
| ACGACTGC | -0.0133 |
| AGGAGTCA | 0.479 |
| AGGTGACG | -0.0476 |
| AGTGAGTC | 0.466 |
| ATCTGTTA | -0.0428 |

| Sequence | PBM E-score |
| --- | --- |
| AGTCGGCA | 0.282 |
| CTGTGTTA | 0.169 |
| CTTGCTGC | -0.113 |
| ACGACTTC | 0.0846 |
| CGTCATCA | 0.0722 |
| AGTTACTC | 0.0219 |
| AACCTCAG | -0.103 |
| GCAGCTAA | -0.106 |
| CTCGTGAA | 0.0314 |
| ACTCCGAG | 0.357 |
| ATGCATGG | 0.28 |
| ACAAGAGT | 0.108 |
| ACTGAGTG | 0.0665 |
| CTCACCCA | 0.342 |
| CGGTCGAC | 0.0782 |
| GCAGTCTA | -0.0301 |
| CGACTACA | 0.272 |
| CATCACCC | 0.103 |
| ATGATATA | 0.0327 |
| CCTTGAGA | -0.0758 |
| AGAGACTG | 0.0515 |
| ACACACAC | 0.316 |
| CGGAGTCC | 0.324 |
| CTAGCTGA | 0.0125 |
| ACAGTTCA | 0.0273 |

| Sequence | PBM E-score |
| --- | --- |
| ATGCCAGG | 0.0307 |
| AACGAGTA | 0.134 |
| GCGCGCGC | 0.379 |
| CTGACTGC | 0.298 |
| ATGCCCTC | -0.0196 |
| ACTTTTAT | -0.304 |
| CAATTTTC | -0.0832 |
| CCTGATTC | 0.367 |
| ACCTTGAT | 0.0042 |
| ACACTGCA | 0.0651 |
| CGGAATTA | -0.193 |
| CCAATCAG | -0.0885 |
| GCCACCCC | -0.0413 |
| ATGTGTGC | 0.12 |
| AGTCATCG | 0.44 |
| CTGAGATA | -0.128 |
| AGACTCAC | 0.399 |
| GATCAGTA | 0.121 |
| ATTCACGG | 0.0271 |
| CATTCACG | -0.114 |
| ACCCACAC | 0.185 |
| ACGTATCC | -0.194 |
